The text below walks through data of PubChem BioAssay (NCI).

Structures are written as SMILES. This is part of a sample that, as a whole, favours compounds with a hit. Of some 83,000 tested, about 20% had one in any assay.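 Growth was measured after 48 h exposure to one concentration of compound in 96-well plates. Values under 10 count as active.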 Values without a mark were called inactive. Activity calls are given as the source filed them.

This experiment concerns SNB-19 CNS. Kind of experiment: NCI-60 one-dose screen, 48 h (100 = growth as untreated, 0 = no growth, -100 = all killed). The settings on record: 10 µM unless noted. The protocol: Growth inhibition of the SNB-19 human tumor cell line is measured as a screen for anti-cancer activity. Cells are grown in 96 well plates and exposed to the test compound for 48 hours. Compounds are tested at a single concentration, which is 10^-5 M for most compounds. The reported endpoint is percent growth (GI% or GIPRCNT), where numbers from 0 - 100% represent growth inhibition, and numbers from -100% - 0 represent cell death. For example, a value of 40 represents 60% growth inhibition. A value of 0 means no net growth occurred over the course of the experiment. A value of -40 indicates 40% of cells at the beginning of the experiment died by the end of the experiment. A value of -100 means all cells are dead at the end of the experiment.
NCI-60 Human Tumor Cell Lines Screen was performed using the standard one-dose NCI protocol, which is described in more detail at https://dtp.cancer.gov/discovery_development/nci-60/default.htm.
Compounds with GIPRCNT values below 10 were considered active. Activity score was based on GIPRCNT using the following formula: […]
Score is 0 for GIPRCNT values of 100 or above, 50 for GIPRCNT values of 0, and 100 for GIPRCNT values of -100.
Turning to `COc1cccc(-c2nc3sccn3c2-c2ccnc(NCCCNS(=O)(=O)c3ccc(F)cc3)c2)c1`, the growth is 62.3%. Consider `CCOC(=O)C1C(=O)C=C(c2ccc(OC)cc2)CC1c1sc(N(C)Cc2ccccc2)nc1Cl` (stereo not given), for which the growth was 74.1%. For the compound `C=C(C)[C@@H]1C[C@H](O)Cc2cc(F)ccc2N1`, the growth was 104%. Regarding `O=C(Nc1ccc(NCCN2CCOCC2)nc1)c1ccc([N+](=O)[O-])cc1`, the growth was 106%. On to `O=S(=O)(NCCCNc1nccc(-n2ccc3cccnc32)n1)c1ccc(Br)cc1`, for which the growth is 102%. As to `N#Cc1c(-c2ccccc2)nc(SCC(=O)N2CCN(c3ccccc3)CC2)[nH]c1=O`, the growth was 99.9%. Regarding `N#Cc1c(Nc2ccccc2)nc2n(c1=O)-c1ccccc1Sc1ccccc1-2`, the growth was 77.9%.

Regarding `C/C(=C\c1ccc(OCC(=O)O)c(Cl)c1Cl)[N+](=O)[O-]`, the growth was 115%. Take `COc1ccc(C(=O)N2NC(=O)/C(=C/c3cn(-c4ccccc4)nc3-c3ccccc3)N=C2c2ccccc2)cc1`: the growth was 88.6%. As to `COc1cc(C2C3=C(COC3=O)Nc3cc4c(cc32)OCO4)cc2c1OCO2` (stereo not given), the growth is 31%. For the compound `ClC(Cl)c1nc(-c2ccccc2)nc2cc(-c3ccccc3)nn12`, the growth was 55.7%. For the compound `CCCCNC(=O)Oc1ccc(/C(=C(\C)c2ccccc2)c2ccc(OCCN(CC)CC)cc2)cc1`, the growth was 89.2%. In the case of `Brc1cccc(-c2cc(-c3ccc4c(c3)OCCCO4)[nH]n2)c1`, the growth was 72.2% [25 µM]. Turning to `CCNc1nc(S(=O)(=O)CC)nc2ccccc12`, the growth was 103%. `O=C(/C=C\c1cccc([N+](=O)[O-])c1)/C=C/c1cccc([N+](=O)[O-])c1`: the growth is 94.5%. The value for `COc1ccc(C(=O)NC(=O)Nc2cc3c(cc2F)/C(=C/c2[nH]c(C)c(CCC(=O)O)c2C)C(=O)N3)c(F)c1` was 20%; that for `Nc1cccc(-c2nc3sccn3c2-c2ccnc(NCCCNS(=O)(=O)c3cccc4ccccc34)n2)c1` was 55.6%. As for `CCO/C=N/C1=C(C#N)C(c2ccc(Cl)cc2)c2c(c3ccc(C)cc3[nH]c2=O)O1` (stereo not given), the figure is 84.7%; as for `COc1ccc2c(c1)OC1=C(C(=O)OC1)C2c1cc(OC)c2c(c1)OCO2` (stereo not given), 29%; as for `COc1ccc(C(=O)c2cc(OC)c3c(c2)OCO3)cc1O`, 41%.

With `C=C1C(=O)O[C@H]2[C@H]1CC/C(Cn1cc(CNC(=O)Cc3cn(C(=O)c4ccc(Cl)cc4)c4ccc(OC)cc34)nn1)=C\CC[C@@]1(C)O[C@@H]21`, the growth is 47%. As to `OB(O)c1cccc(-c2nc3ccc4[nH]ncc4c3c3c2CCCC3)c1F`, the growth was 58.3%.

Turning to `COc1cc(/C=C/C(=O)N2CCN(C(=O)/C=C/c3cc(OC)c(OC)c(OC)c3)CC2)cc(OC)c1OC`, the growth was 105%.

With `Cc1ccc(Cc2c(C=O)nc(N)[nH]c2=O)c2ccccc12`, the growth was 98.5%.

With `O=C(Nc1cccc(-n2cc(-c3ccncc3)c(-c3ccc(Cl)c(O)c3)n2)c1)c1ccc(N2CCOCC2)c(C(F)(F)F)c1`, the growth is 65.7%. On to `Nc1nc(-c2ccccc2)c(CCCOc2ccc(NC(=O)CBr)cc2)c(=O)[nH]1`, for which the growth is 91.1%. Take `C=C(C)[C@@H]1C[C@@H]2Cc3cc(Cl)ccc3N1O2`: the growth was 105%.

Regarding `Clc1ccc2c(NC3CCC(NC4CCCCC4)CC3)ccnc2c1` (stereo not given), the growth was 81.9%. Take `CC1CN(c2oc(-c3ccccc3)nc2C#N)CC(C)O1` (stereo not given): the growth is 100%. `COc1cc(NC(N)=NCCC(C)(C)c2ccc(C(F)(F)F)cc2)ncc1C#N`: the growth was 48.4%. On to `Oc1ccccc1/C=N/NC(=S)NC1CC2C=CC1C2` (stereo not given), for which the growth was 82.3%. The value for `CC(=O)OC[C@]12CC[C@H]3[C@@H](C[C@H]4O[C@]45CC=CC(=O)[C@]35C)[C@]1(O)CC[C@@]2(O)[C@@](C)(O)C1CC(C)=C(C)C(=O)O1` (stereo not given in full) was 5.89% (active); that for `Cc1ccc(-c2cc3nc(C(Cl)Cl)nc(-c4ccccc4C)n3n2)cc1` was 70.2%. As to `O=c1cc/c(=N\Nc2ccccc2)c(=O)/c1=N/Nc1ccccc1`, the growth is 111%. For the compound `CCCCCCCCN(CCCCCCCC)CCCCCCNc1cc(OC)cc2cccnc12`, the growth is 94.1%.

Turning to `CC(C)(C)n1cc(-c2ccnc(NCCCNS(=O)(=O)c3cccc(F)c3)c2)c(-c2cccc(O)c2)n1`, the growth is 75.7%. Take `CCCCN(CCCC)C(=N)c1ccnc2ccccc12`: the growth was 115%. With `COc1cc(-c2ncn(/C=C\C(=O)OC(C)C)n2)cc(C(F)(F)F)c1`, the growth is 11.8%. For `COc1cccc(CC(C)=C(c2ccc(OCCN(C)C)cc2)c2ccc(OCCN(C)C)cc2)c1`, the growth was 15.2%.

Regarding `C=C1CC2(OC1=O)C(=O)N(CCCN1C(=O)C3(CC(=C)C(=O)O3)c3ccccc31)c1ccccc12` (stereo not given), the growth is 76.6%.
